This is an account of results in paper doi:10.1101/2025.02.07.636106.

Assay [1] has as its target Large ribosomal subunit protein eL36 (UniProt Q9Y3U8). The assay can be described thus: cross-linking mass spectrometry.
A further assay concerns the target Obscurin (UniProt Q5VST9). Put plainly: cross-linking mass spectrometry.
Assay [2] concerns the target Inositol 1,4,5-trisphosphate-gated calcium channel ITPR2 (UniProt Q14571). The assay can be described thus: cross-link between two proteins; cross-linking mass spectrometry.
The target of assay [3] is Nucleolar and coiled-body phosphoprotein 1 (UniProt Q14978). Described as above.
Assay [4] concerns the target Putative ribosomal protein eS10-like (UniProt Q9NQ39). Described as above.
Assay [5] addresses Ragulator complex protein LAMTOR3 (UniProt Q9UHA4). Described as above.
Assay [6] has as its target Synaptonemal complex protein 2-like (UniProt Q5T4T6). Described as above.
Assay [7] deals with V-type proton ATPase subunit D (UniProt Q9Y5K8). Described as above.
Assay [8] has as its target Zinc finger protein 28 homolog (UniProt Q8NHY6). The description is as above.
The target of another assay is T1, Zinc finger protein 786 (UniProt Q8N393).
T1 sequence: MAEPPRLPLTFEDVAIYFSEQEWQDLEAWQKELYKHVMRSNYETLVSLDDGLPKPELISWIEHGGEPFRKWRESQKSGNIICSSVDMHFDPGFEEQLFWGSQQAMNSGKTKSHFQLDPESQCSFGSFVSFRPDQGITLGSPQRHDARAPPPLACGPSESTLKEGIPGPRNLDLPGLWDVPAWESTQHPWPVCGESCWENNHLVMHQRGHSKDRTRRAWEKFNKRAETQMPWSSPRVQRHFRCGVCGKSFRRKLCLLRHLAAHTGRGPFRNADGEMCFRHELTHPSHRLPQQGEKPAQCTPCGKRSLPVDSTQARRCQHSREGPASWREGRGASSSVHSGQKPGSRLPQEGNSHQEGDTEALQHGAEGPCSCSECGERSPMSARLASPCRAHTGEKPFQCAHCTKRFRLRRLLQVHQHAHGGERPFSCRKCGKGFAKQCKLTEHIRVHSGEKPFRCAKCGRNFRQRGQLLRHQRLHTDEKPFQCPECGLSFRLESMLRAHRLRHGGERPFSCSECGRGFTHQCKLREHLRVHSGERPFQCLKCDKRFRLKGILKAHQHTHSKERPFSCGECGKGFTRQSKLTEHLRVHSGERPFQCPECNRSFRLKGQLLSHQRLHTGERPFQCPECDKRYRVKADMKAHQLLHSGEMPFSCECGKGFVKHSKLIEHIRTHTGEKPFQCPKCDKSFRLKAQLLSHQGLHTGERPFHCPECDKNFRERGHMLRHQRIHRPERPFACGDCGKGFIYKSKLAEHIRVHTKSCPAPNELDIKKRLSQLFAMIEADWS
Described as above.

Assay [9] concerns the target Cullin-associated NEDD8-dissociated protein 1 (UniProt Q86VP6). The assay can be described thus: co-fractionation; co-fractionation; cross-linking mass spectrometry.
For the next assay, the target named is Actin-related protein 2 (UniProt P61160). The assay can be described thus: cross-link between two proteins; co-fractionation; cross-linking mass spectrometry.
Assay [10] deals with Actin-related protein 2/3 complex subunit 1A (UniProt Q92747). Described as above.
Assay [11] concerns the target Actin-related protein 2/3 complex subunit 3 (UniProt O15145). The assay is described as above.
Assay [12] addresses Actin-related protein 2/3 complex subunit 4 (UniProt P59998). The description is as above.
The target of assay [13] is Vacuolar protein sorting-associated protein 35 (UniProt Q96QK1). The assay is described as above.
Assay [14] concerns the target Enhancer of rudimentary homolog (UniProt P84090). Put plainly: cross-link between two proteins; affinity purification or IP with mass spectrometry; cross-linking mass spectrometry.

Chain of Cullin-associated NEDD8-dissociated protein 1 (Q86VP6 whole entry): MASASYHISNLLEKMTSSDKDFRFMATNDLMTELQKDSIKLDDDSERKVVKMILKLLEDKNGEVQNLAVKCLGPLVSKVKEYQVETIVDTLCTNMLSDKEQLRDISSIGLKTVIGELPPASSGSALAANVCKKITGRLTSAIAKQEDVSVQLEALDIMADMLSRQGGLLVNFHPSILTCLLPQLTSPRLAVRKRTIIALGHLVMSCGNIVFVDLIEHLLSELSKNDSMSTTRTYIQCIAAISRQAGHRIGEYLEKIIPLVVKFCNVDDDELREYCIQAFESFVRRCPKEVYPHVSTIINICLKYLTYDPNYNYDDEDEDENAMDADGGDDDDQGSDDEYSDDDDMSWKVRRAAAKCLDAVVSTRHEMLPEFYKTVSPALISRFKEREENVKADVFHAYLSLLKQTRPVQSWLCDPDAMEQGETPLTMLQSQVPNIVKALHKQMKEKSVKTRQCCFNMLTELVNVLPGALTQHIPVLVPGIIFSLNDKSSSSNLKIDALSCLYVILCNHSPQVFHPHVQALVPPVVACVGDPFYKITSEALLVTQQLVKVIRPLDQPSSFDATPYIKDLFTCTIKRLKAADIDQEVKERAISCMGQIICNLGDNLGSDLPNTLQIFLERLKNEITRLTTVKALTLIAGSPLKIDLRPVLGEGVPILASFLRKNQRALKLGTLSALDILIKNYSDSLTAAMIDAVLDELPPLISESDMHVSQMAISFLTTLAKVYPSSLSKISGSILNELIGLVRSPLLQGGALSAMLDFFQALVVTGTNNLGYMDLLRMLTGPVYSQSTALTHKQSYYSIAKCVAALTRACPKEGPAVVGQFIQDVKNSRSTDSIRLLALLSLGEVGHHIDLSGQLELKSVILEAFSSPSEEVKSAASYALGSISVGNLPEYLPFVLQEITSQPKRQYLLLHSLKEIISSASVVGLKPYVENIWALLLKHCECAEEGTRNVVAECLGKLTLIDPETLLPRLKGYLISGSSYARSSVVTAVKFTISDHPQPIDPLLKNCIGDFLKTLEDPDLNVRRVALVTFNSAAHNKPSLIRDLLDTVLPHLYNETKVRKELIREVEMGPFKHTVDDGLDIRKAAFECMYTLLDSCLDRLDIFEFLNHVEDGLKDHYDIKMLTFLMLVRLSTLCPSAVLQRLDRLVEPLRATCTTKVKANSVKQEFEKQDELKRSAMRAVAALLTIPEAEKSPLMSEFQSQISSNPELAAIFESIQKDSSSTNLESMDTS
Chain of Histone H1.4, P10412 (P10412 whole entry): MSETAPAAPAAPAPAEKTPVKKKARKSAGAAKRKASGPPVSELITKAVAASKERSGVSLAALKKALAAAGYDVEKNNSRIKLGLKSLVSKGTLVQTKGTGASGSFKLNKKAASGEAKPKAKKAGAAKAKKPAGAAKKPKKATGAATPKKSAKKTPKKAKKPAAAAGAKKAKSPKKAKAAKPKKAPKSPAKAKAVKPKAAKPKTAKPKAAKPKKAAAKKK
Chain of V-type proton ATPase subunit D (Q9Y5K8 whole entry): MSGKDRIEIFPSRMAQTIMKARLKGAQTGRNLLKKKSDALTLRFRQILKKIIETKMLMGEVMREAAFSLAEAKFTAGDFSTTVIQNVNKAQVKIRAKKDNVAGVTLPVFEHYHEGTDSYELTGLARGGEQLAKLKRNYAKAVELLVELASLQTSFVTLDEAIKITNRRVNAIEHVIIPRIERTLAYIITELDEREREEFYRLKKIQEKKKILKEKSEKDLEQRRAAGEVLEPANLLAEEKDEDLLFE
Chain of Ragulator complex protein LAMTOR1, Q6IAA8 (Q6IAA8 whole entry, one chain of several): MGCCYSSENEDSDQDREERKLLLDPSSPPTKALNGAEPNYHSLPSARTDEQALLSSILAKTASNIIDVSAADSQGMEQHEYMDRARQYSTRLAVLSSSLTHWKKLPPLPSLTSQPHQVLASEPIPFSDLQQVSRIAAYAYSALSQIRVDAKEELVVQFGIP
Chain of Ragulator complex protein LAMTOR3 (Q9UHA4 whole entry, one chain of several): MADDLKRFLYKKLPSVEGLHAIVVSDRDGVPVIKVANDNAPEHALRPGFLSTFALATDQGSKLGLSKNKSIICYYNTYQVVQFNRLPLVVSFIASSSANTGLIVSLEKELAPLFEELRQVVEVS
Chain of V-type proton ATPase catalytic subunit A, P38606 (P38606 whole entry): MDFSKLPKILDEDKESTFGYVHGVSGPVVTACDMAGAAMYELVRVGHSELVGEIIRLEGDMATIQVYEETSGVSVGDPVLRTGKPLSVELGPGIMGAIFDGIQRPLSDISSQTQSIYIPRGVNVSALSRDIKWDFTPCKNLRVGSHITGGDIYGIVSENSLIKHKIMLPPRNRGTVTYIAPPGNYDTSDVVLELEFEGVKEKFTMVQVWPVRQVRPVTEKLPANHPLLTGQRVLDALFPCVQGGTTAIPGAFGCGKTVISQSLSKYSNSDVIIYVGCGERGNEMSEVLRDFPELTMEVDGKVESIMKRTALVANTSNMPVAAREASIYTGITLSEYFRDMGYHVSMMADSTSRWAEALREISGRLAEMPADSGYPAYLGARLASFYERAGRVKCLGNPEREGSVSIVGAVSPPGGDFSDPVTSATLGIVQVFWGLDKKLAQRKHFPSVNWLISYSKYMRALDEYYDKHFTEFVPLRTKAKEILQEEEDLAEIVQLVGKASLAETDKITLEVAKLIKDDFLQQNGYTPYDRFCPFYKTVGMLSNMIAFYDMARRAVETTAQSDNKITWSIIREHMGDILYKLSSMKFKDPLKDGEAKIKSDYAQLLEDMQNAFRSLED
Chain of Cullin-1, Q13616 (Q13616 whole entry): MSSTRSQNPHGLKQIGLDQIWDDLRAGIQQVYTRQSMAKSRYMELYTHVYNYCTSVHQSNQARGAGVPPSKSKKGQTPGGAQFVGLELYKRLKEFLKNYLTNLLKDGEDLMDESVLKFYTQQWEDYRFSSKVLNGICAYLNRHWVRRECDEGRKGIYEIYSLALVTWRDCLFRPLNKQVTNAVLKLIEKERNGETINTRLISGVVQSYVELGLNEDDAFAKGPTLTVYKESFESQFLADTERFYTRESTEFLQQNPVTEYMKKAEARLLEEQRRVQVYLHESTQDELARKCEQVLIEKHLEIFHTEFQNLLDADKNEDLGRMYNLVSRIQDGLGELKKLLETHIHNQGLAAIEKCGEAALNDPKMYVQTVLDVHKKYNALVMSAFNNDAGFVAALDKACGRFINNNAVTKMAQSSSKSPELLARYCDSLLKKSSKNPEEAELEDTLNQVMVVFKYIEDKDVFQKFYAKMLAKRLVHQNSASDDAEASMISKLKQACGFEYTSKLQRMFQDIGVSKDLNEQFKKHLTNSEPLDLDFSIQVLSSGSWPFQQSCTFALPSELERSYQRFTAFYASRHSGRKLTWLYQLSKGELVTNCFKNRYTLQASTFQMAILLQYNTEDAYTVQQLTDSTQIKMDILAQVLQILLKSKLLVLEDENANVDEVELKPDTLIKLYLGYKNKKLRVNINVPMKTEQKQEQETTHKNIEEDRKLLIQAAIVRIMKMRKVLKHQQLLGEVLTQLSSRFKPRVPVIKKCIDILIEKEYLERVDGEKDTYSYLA

In the case of “Small ribosomal subunit protein uS17, P62280”, the “listed as a hit” value in assay [1] is listed as “yes”.
For the substance “Large ribosomal subunit protein eL8, P62424”, the “listed as a hit” value with Obscurin is given as “yes”.
With “Large ribosomal subunit protein uL29, P42766”, in assay [2], the “listed as a hit” value was “yes”.
With “Small ribosomal subunit protein eS7, P62081”, in assay [3], the “listed as a hit” value is given as “yes”.
In the case of “Small ribosomal subunit protein eS10, P46783”, in assay [4], the “listed as a hit” value is on record as “yes”.
Take “Ragulator complex protein LAMTOR1, Q6IAA8”: the “listed as a hit” value in [5] is listed as “yes”.
“Large ribosomal subunit protein uL5, P62913”: the “listed as a hit” value in assay [6] was “yes”.
Take “V-type proton ATPase catalytic subunit A, P38606”: the “listed as a hit” value in [7] is reported as “yes”.
As to “Large ribosomal subunit protein uL1, P62906”, the “listed as a hit” value in assay [8] was “yes”.
As for Histone H1.4, P10412, in the assay with Zinc finger protein 786, the “listed as a hit” value was “yes”.
Regarding Cullin-1, Q13616, in [9], the “listed as a hit” value is listed as “yes”.
For “Actin-related protein 2/3 complex subunit 5, O15511”, the “listed as a hit” value in the assay with Actin-related protein 2 is on record as “yes”.
As for Actin-related protein 3, P61158, the “listed as a hit” value in [10] is on record as “yes”.
As to “Actin-related protein 2/3 complex subunit 2, O15144”, the “listed as a hit” value in assay [11] and in [12] was “yes” throughout.
As to “Vacuolar protein sorting-associated protein 26A, O75436”, the “listed as a hit” value in [13] is reported as “yes”.
In the case of “DNA-directed RNA polymerase II subunit RPB1, P24928”, the “listed as a hit” value in assay [14] is “yes”.
